Data on 19 compounds can be found in PubChem BioAssay (NCATS).

Results filed as inconclusive are left out. Calls of active or inactive are those of the source. Calls come from the whole dose curve; as a rule, active = well fitted curve in the direction sought with a large enough effect; inconclusive = small, poorly fitted or top-dose-only effect, or another doubt; inactive = no such curve, though single readings can be large; an effect the other way counts as inactive or inconclusive.

Assay [1] can be described thus: Quantitative High-Throughput drug screen in 47 multiple myeloma cell lines against the NCATS MIPE library collection: KMS12BM_JCRB cell viability assay (AID 1918971). Note: nearly all actives have a fitted effect of over 35% in size. Put shortly: (§1)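 Myeloma cells (500 per well) were exposed to MIPE 4.0 compounds by pin transfer and incubated 48 hours at 37C, 5% CO2. Viability was read as ATP by CellTiter-Glo luminescence, normalised to DMSO (100%) and media-only (0%) wells.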

Assay [2] is described as follows: Quantitative High-Throughput drug screen in 47 multiple myeloma cell lines against the NCATS MIPE library collection: KMS12PE_JCRB cell viability assay (AID 1918972). Note: nearly all actives have a fitted effect of over 30% in size. Summed up:
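qHTS of the MIPE 4.0 collection: 500 myeloma cells/well, 48 h drug exposure at 37C in 5% CO2, then CellTiter-Glo for 5 min at room temperature before luminescence reading.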

A short description of assay [3]: Quantitative High-Throughput drug screen in 47 multiple myeloma cell lines against the NCATS MIPE library collection: KMS26_JCRB cell viability assay (AID 1918975). Note: nearly all actives have a fitted effect of over 45% in size. Summed up:
as §1

The nature of assay [4]: Quantitative High-Throughput drug screen in 47 multiple myeloma cell lines against the NCATS MIPE library collection: MMM1_PLB cell viability assay (AID 1918976). Note: nearly all actives have a fitted effect of over 35% in size. Summed up: (§2)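 Viability after 48 h drug exposure was measured as ATP-dependent luminescence. Cells, 500 per well, sat at 37 °C under 5% CO2; DMSO wells set 100%, media-only wells 0%.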
Assay [5] can be described thus: Quantitative High-Throughput drug screen in 47 multiple myeloma cell lines against the NCATS MIPE library collection: MOLP8_DSMZ cell viability assay (AID 1918977). Note: nearly all actives have a fitted effect of over 45% in size. Put shortly:
as §2

A short description of assay [6]: Quantitative High-Throughput drug screen in 47 multiple myeloma cell lines against the NCATS MIPE library collection: NCIH929_DSMZ cell viability assay (AID 1918978). Note: nearly all actives have a fitted effect of over 35% in size. Summed up: as §2
Assay [7] in a line: Quantitative High-Throughput drug screen in 47 multiple myeloma cell lines against the NCATS MIPE library collection: MM1S_ATCC cell viability assay (AID 1918980). Note: nearly all actives have a fitted effect of over 45% in size. Summed up: as §2
Assay [8] in a line: Quantitative High-Throughput drug screen in 47 multiple myeloma cell lines against the NCATS MIPE library collection: KMS20_JCRB cell viability assay (AID 1918973). Note: nearly all actives have a fitted effect of over 45% in size. Put shortly:
as §1

Assay [9] can be described thus: Quantitative High-Throughput drug screen in 47 multiple myeloma cell lines against the NCATS MIPE library collection: KMS21BM_JCRB cell viability assay (AID 1918974). As to conditions: ATP luminescence, 48 h; viability: at 45.8 µM (top of the series). Summed up: as §1
Assay [10] is described as follows: Quantitative High-Throughput drug screen in 47 multiple myeloma cell lines against the NCATS MIPE library collection: OCIMY1_PLB cell viability assay (AID 1918979). Note: nearly all actives have a fitted effect of over 35% in size. Summed up:
as §2
Potency is the fitted concentration of half-maximal effect.

`CCCCCC[C@H]1C(=O)O[C@H](C)[C@H](NC(=O)c2cccc(NC=O)c2O)C(=O)O[C@@H](C)[C@@H]1OC(=O)CC(C)C`: the Potency was 6620 nM (active) in [1]; 469 nM (active) in [2]; 132 nM (active) in [3]; 148 nM (active) in [4]; 235 nM (active) in assay [5]; 332 nM (active) in [6]. Further, the Potency in [7] is 4690 nM (active).

`COC[C@H]1OC(=O)c2coc3c2[C@@]1(C)C1=C(C3=O)[C@@H]2CC[C@H](O)[C@@]2(C)C[C@@H]1OC(C)=O`: the Potency was 3320 nM (active) in assay [1]; 6620 nM (active) in assay [2]; 5260 nM (active) in assay [8]; 3320 nM (active) in assay [3]; 1050 nM (active) in [4]; 209 nM (active) in assay [6]. For the same compound, in [7], the Potency is 2350 nM (active).

Regarding `COCC1(CO)C(=O)C2CCN1CC2` (configuration not stated), the Potency in [1] was 7430 nM (active); in assay [2], 9350 nM (active); in [8] it was 296 nM (active); in assay [9] it was 4180 nM (active); in [3] it was 662 nM (active); in [4], 5260 nM (active). Moreover, the Potency was 590 nM (active) in assay [5], 833 nM (active) in assay [6], 2090 nM (active) in assay [10] and 264 nM (active) in assay [7].

As to `CC=C(C)C(=O)O[C@H]1C(C)=C2[C@@H]3OC(=O)[C@@](C)(O)[C@@]3(O)[C@@H](OC(=O)CCC)C[C@](C)(OC(C)=O)[C@@H]2[C@@H]1OC(=O)CCCCCCC`, the Potency in assay [1] is 41.8 nM (active); in assay [3], 29.6 nM (active); in assay [4] it was 23.5 nM (active); in assay [5] it was 41.8 nM (active); in assay [6] it was 332 nM (active); in [10] it was 105 nM (active). Also, in assay [7], the Potency is 18.7 nM (active).

For `CCNC(=O)C[C@@H]1N=C(c2ccc(Cl)cc2)c2cc(OC)ccc2-n2c(C)nnc21`, the Potency is 166 nM (active) in assay [2]; 93.5 nM (active) in assay [3]; 209 nM (active) in assay [4]; 209 nM (active) in [5]; 1050 nM (active) in [10]; 1050 nM (active) in assay [7].

For `CCOC(=O)Nc1ccc(NCc2ccc(F)cc2)cc1N`, the Potency in assay [2] was 3320 nM (active); in [6], 14800 nM (active); in [7], 18700 nM (active). The Potency entry in assay [9], in assay [3], in assay [4], in assay [5] and in [10] was “inactive” in each case.

In the case of `COc1ccc2c(c[n+](C)c3c4cc5c(cc4ccc23)OCO5)c1OC`, the Potency in assay [2] was 4690 nM (active); in [3], 3720 nM (active); in [4], 6620 nM (active); in assay [5] it was 3320 nM (active); in assay [6] it was 7430 nM (active); in assay [10], 7430 nM (active). Also, the Potency in [7] is 4690 nM (active).

Consider `CC(=CCCC1=CCC(C2=CC(=O)OC2O)OC1O)CCC1=C(C)CCCC1(C)C` (configuration not stated), for which the Potency result in [2], in assay [3], in [5] and in assay [10] was “inactive” each time. The Potency in [7] was 20900 nM (active).

Turning to `C[C@@H]1CC[C@H]2[C@@H](C)C(=O)O[C@@H]3O[C@@]4(C)CC[C@H]1[C@]32OO4`, the Potency entry in assay [2], in assay [9] and in assay [10] was “inactive” throughout. The Potency in assay [3] is 11800 nM (active); in [5], 187 nM (active); in assay [6] it was 13200 nM (active); in [7], 296 nM (active).

As to `Oc1ccc2c3c1O[C@H]1c4[nH]c5c(c4C[C@@]4(O)[C@@H](C2)N(CC2CC2)CC[C@]314)C[C@@]1(O)[C@H]2Cc3ccc(O)c4c3[C@@]1(CCN2CC1CC1)[C@H]5O4`, the Potency entry in [2], in assay [3], in [5], in assay [6] and in assay [7] was “inactive” throughout.

Regarding `N=c1c2c(-c3ccccc3)c(-c3ccccc3)n(Cc3ccccc3)c2ncn1C1CCC(O)CC1` (configuration not stated), the Potency was 2640 nM (active) in [2]; 2640 nM (active) in assay [8]; 26400 nM (active) in [3]; 18700 nM (active) in assay [4]; 1320 nM (active) in assay [6]; 5260 nM (active) in [7].

For the compound `CCCC[N+]1(C)[C@H]2CC(OC(=O)[C@H](CO)c3ccccc3)C[C@H]1[C@H]1O[C@H]12` (some centres not stated), the Potency result in assay [2], in assay [3], in assay [6], in assay [10] and in assay [7] was “inactive” throughout.

As for `CN1CCN(c2ccc([N+](=O)[O-])c3no[n+]([O-])c23)CC1`, the Potency was 16600 nM (active) in [2]; 8330 nM (active) in assay [8]; 8330 nM (active) in assay [9]; 20900 nM (active) in assay [4]; 11800 nM (active) in [6]; 26400 nM (active) in assay [10]. Further, in [7], the Potency is 23500 nM (active).

As to `O=[N+]([O-])c1ncc[nH]1`, the Potency result in assay [2], in assay [8], in assay [9], in [3], in [6] and in [7] was “inactive” in each case. In addition, the Potency in assay [4] is 3320 nM (active).

Turning to `Clc1ccccc1C(c1ccccc1)(c1ccccc1)n1cccn1`, the Potency result in assay [2], in assay [8], in assay [6] and in assay [10] was “inactive” throughout. In addition, the figures for the Potency in assay [5] and in assay [7] were 16600 nM (active) and 469 nM (active), respectively.

With `CC(C)N(CCNC(=O)CN1CCCC1=O)C(C)C`, the Potency result in assay [2], in [8], in [5], in [6] and in [10] was “inactive” each time.

As for `CC1=C(O)C(=O)C=C2C1=CC=C1[C@@]2(C)CC[C@@]2(C)[C@@H]3C[C@](C)(C(=O)O)CC[C@]3(C)CC[C@]12C`, the Potency in [2] was 1050 nM (active); in assay [8] it was 935 nM (active); in assay [3], 418 nM (active); in [4] it was 1180 nM (active); in assay [5], 418 nM (active); in assay [6], 372 nM (active). The Potency in assay [10] was 833 nM (active); in [7], 662 nM (active).

Consider `COc1ccc(C(=O)c2c(C)n(CCN3CCOCC3)c3cc(I)ccc23)cc1`, for which the Potency was 20900 nM (active) in [2] and 5260 nM (active) in [8]. Besides, the Potency entry in assay [7] was “inactive”.

Take `C[C@@H]1[C@H](O)[C@@H](C)C=CC=CCCC=CC=CC=CC=C[C@H](O[C@H]2O[C@@H](C)[C@H](O)[C@@H](N)[C@@H]2O)CC2O[C@](O)(C[C@@H](O)[C@H](O)CC[C@@H](O)C[C@@H](O)C[C@@H](O)CC(=O)O[C@H]1C)C[C@H](O)[C@H]2C(=O)O`: the Potency entry in assay [2], in assay [3], in assay [5], in assay [6], in assay [10] and in assay [7] was “inactive” in each case.
